From PubChem BioAssay AID1159580 (chemical genetic matrix, 2015)
Among all 5,500 compounds or so, about 2,000 (36%) were called active. Inconclusive results (about 18%) are left out. No stated cut-off is given here; in the data, active means normalized growth mostly below about 0.91 (no sharp cut-off); inconclusive means no clear call, values can overlap the other calls; inactive means mostly above about 0.92. Some of the results follow.

Experiment: chemical genetic growth profiling, strain panel (AID 1159580);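 further: tested at 20 µM; growth read once vehicle control cultures reached saturation at 30 °C; 1 = growth at the plate median or of vehicle wells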
Settings: S. cerevisiae deletion strains, growth OD

Measured: normalized growth

CC(=O)O[C@@H]1CC2C(C)(C)C=CC(=O)[C@]2(C)C2CC[C@@]3(C)[C@H](c4ccoc4)OC(=O)C4OC43[C@@]21C (some centres not stated)
inactive: locus YAL021C, strain ccr4, stronger effect = lower value 0.985 | locus YAL026C, strain drs2, stronger effect = lower value 1 | locus YAL030W, strain snc1, stronger effect = lower value 0.999 | locus YBL061C, strain skt5, stronger effect = lower value 1 | locus YBR009C, strain hhf1, stronger effect = lower value 1 | locus YBR021W, strain FUR4, stronger effect = lower value 1.04 | locus YBR023C, strain chs3, stronger effect = lower value 0.988 | locus YBR171W, strain sec66, stronger effect = lower value 1.01 | locus YBR229C, strain ROT2, stronger effect = lower value 1.01 | locus YBR231C, strain swc5, stronger effect = lower value 1.01 | locus YBR279W, strain paf1, stronger effect = lower value 1 | locus YCL011C, strain gbp2, stronger effect = lower value 0.998 | locus YCL016C, strain dcc1, stronger effect = lower value 1 | locus YCL029C, strain bik1, stronger effect = lower value 1 | locus YCL061C, strain MRC1, stronger effect = lower value 0.998 | locus YCL069W, strain vba3, stronger effect = lower value 0.992 | locus YCR088W, strain abp1, stronger effect = lower value 0.994 | locus YDL005C, strain med2, stronger effect = lower value 0.987 | locus YDL035C, strain GPR1, stronger effect = lower value 1.03 | locus YDL040C, strain nat1, stronger effect = lower value 0.986 | locus YDL074C, strain BRE1, stronger effect = lower value 1.03 | locus YDL101C, strain DUN1, stronger effect = lower value 1.01 | locus YDL134C, strain PPH21, stronger effect = lower value 1.02 | locus YDL185W, strain tfp1, stronger effect = lower value 0.984 | locus YDL192W, strain arf1, stronger effect = lower value 1 | locus YDR001C, strain nth1, stronger effect = lower value 0.995 | locus YDR069C, strain doa4, stronger effect = lower value 0.985 | locus YDR101C, strain arx1, stronger effect = lower value 1 | locus YDR137W, strain rgp1, stronger effect = lower value 0.974 | locus YDR159W, strain sac3, stronger effect = lower value 0.988 | locus YDR162C, strain NBP2, stronger effect = lower value 1.04 | locus YDR195W, strain ref2 1 | locus YDR297W, strain sur2, stronger effect = lower value 0.994 | locus YDR318W, strain mcm21, stronger effect = lower value 1.01 | locus YDR334W, strain swr1, stronger effect = lower value 1.01 | locus YDR335W, strain msn5, stronger effect = lower value 0.997 | locus YDR388W, stronger effect = lower value 1 | locus YDR392W, strain spt3, stronger effect = lower value 0.963 | locus YDR502C, strain sam2, stronger effect = lower value 0.991 | locus YEL003W, strain gim4, stronger effect = lower value 0.984 | locus YEL037C, strain rad23, stronger effect = lower value 0.998 | locus YEL061C, strain CIN8 (second series), stronger effect = lower value 0.995 | locus YER015W, strain faa2, stronger effect = lower value 1 | locus YER016W, strain bim1, stronger effect = lower value 0.993 | locus YER110C, stronger effect = lower value 1 | locus YER111C, strain swi4, stronger effect = lower value 1 | locus YER155C, strain BEM2 (second series), stronger effect = lower value 0.996 | locus YER155C, strain BEM2, stronger effect = lower value 1.01 | locus YER167W, strain BCK2, stronger effect = lower value 1.03 | locus YFR010W, strain ubp6, stronger effect = lower value 1.04 | locus YGL078C, strain dbp3, stronger effect = lower value 0.986 | locus YGL086W, strain mad1, stronger effect = lower value 1 | locus YGL167C, strain pmr1, stronger effect = lower value 0.991 | locus YGL173C, strain kem1, stronger effect = lower value 0.996 | locus YGL227W, strain vid30, stronger effect = lower value 0.992 | locus YGL240W, strain doc1, stronger effect = lower value 0.983 | locus YGL248W, strain PDE1, stronger effect = lower value 1.02 | locus YGL253W, strain hxk2, stronger effect = lower value 0.977 | locus YGR135W, strain pre9, stronger effect = lower value 0.987 | locus YGR229C, strain SMI1, stronger effect = lower value 1.04 | locus YGR252W, strain gcn5, stronger effect = lower value 0.994 | locus YHR013C, strain ard1, stronger effect = lower value 1.01 | locus YHR027C, strain rpn1, stronger effect = lower value 1 | locus YHR030C, strain SLT2, stronger effect = lower value 1.01 | locus YHR079C, strain IRE1 (second series), stronger effect = lower value 1 | locus YHR094C, strain hxt1, stronger effect = lower value 0.995 | locus YHR129C, strain ARP1, stronger effect = lower value 1.02 | locus YHR142W, strain chs7, stronger effect = lower value 0.987 | locus YHR200W, strain rpn10, stronger effect = lower value 0.998 | locus YIL066C, strain RNR3, stronger effect = lower value 1.02 | locus YIL073C, strain SPO22, stronger effect = lower value 1.03 | locus YIL125W, strain kgd1, stronger effect = lower value 1.01 | locus YIR030C, strain dcg1, stronger effect = lower value 0.996 | locus YJL092W, strain hpr5, stronger effect = lower value 1 | locus YJL095W, strain BCK1 (second series), stronger effect = lower value 1 | locus YJL095W, strain BCK1, stronger effect = lower value 1.01 | locus YJL115W, strain asf1, stronger effect = lower value 1 | locus YJL129C, strain trk1, stronger effect = lower value 0.994 | locus YJL134W, strain LCB3, stronger effect = lower value 1.01 | locus YJL154C, strain vps35, stronger effect = lower value 0.999 | locus YJL164C, strain tpk1, stronger effect = lower value 0.996 | locus YJL166W, strain qcr8, stronger effect = lower value 0.992 | locus YJL168C, strain set2, stronger effect = lower value 1 | locus YJL187C, strain SWE1 (second series), stronger effect = lower value 1.01 | locus YJL187C, strain SWE1, stronger effect = lower value 1 | locus YJR043C, strain POL32, stronger effect = lower value 1.03 | locus YJR075W, strain HOC1, stronger effect = lower value 1.02 | locus YKL068W, stronger effect = lower value 1 | locus YKL085W, strain MDH1 (second series), stronger effect = lower value 1 | locus YKL085W, strain MDH1, stronger effect = lower value 1 | locus YKL160W, strain elf1, stronger effect = lower value 0.997 | locus YKL190W, strain CNB1, stronger effect = lower value 1.02 | locus YKR001C, strain vps1, stronger effect = lower value 1 | locus YKR026C, strain gcn3, stronger effect = lower value 0.996 | locus YKR091W, strain srl3, stronger effect = lower value 1 | locus YLL001W, strain dnm1, stronger effect = lower value 1.01 | locus YLL026W, stronger effect = lower value 1 | locus YLL041C, strain sdh2, stronger effect = lower value 1 | locus YLR027C, strain aat2, stronger effect = lower value 0.997 | locus YLR039C, strain RIC1, stronger effect = lower value 1.05 | locus YLR058C, strain SHM2, stronger effect = lower value 1.03 | locus YLR102C, strain apc9, stronger effect = lower value 0.998 | locus YLR221C, strain rsa3, stronger effect = lower value 0.991 | locus YLR258W, strain gsy2, stronger effect = lower value 0.984 | locus YLR262C, strain YPT6 (second series), stronger effect = lower value 1 | locus YLR262C, strain YPT6, stronger effect = lower value 1.09 | locus YLR268W, strain sec22, stronger effect = lower value 1 | locus YLR320W, strain mms22, stronger effect = lower value 0.999 | locus YLR330W, strain CHS5, stronger effect = lower value 1.01 | locus YLR342W, strain FKS1 (second series), stronger effect = lower value 0.989 | locus YLR342W, strain FKS1, stronger effect = lower value 1 | locus YLR357W, strain rsc2, stronger effect = lower value 1.02 | locus YLR370C, strain arc18, stronger effect = lower value 0.999 | locus YLR371W, strain rom2, stronger effect = lower value 1.01 | locus YLR384C, strain iki3, stronger effect = lower value 1.01 | locus YLR418C, strain cdc73, stronger effect = lower value 0.973 | locus YML016C, strain PPZ1, stronger effect = lower value 1.02 | locus YML032C, strain rad52, stronger effect = lower value 1 | locus YML120C, strain ndi1, stronger effect = lower value 1 | locus YML124C, strain tub3, stronger effect = lower value 1 | locus YMR058W, strain fet3, stronger effect = lower value 1 | locus YMR078C, strain ctf18, stronger effect = lower value 0.985 | locus YMR125W, strain sto1, stronger effect = lower value 0.999 | locus YMR129W, stronger effect = lower value 0.99 | locus YMR205C, strain PFK2, stronger effect = lower value 0.996 | locus YMR223W, strain ubp8, stronger effect = lower value 0.997 | locus YMR231W, strain pep5, stronger effect = lower value 0.973 | locus YMR307W, strain GAS1, stronger effect = lower value 1.02 | locus YNL067W, strain RPL9B, stronger effect = lower value 1.02 | locus YNL071W, strain lat1, stronger effect = lower value 0.994 | locus YNL128W, strain TEP1, stronger effect = lower value 1.02 | locus YNL209W, strain ssb2, stronger effect = lower value 1.01 | locus YNL233W, strain BNI4, stronger effect = lower value 1.02 | locus YNL248C, strain rpa49, stronger effect = lower value 1.01 | locus YNL250W, strain rad50, stronger effect = lower value 0.989 | locus YNL271C, strain bni1, stronger effect = lower value 1 | locus YNL298W, strain CLA4, stronger effect = lower value 0.998 | locus YNL307C, strain MCK1, stronger effect = lower value 0.993 | locus YNL322C, strain KRE1 (second series), stronger effect = lower value 1 | locus YNR049C, strain mso1, stronger effect = lower value 1 | locus YNR052C, strain pop2, stronger effect = lower value 1 | locus YOL012C, strain htz1 0.75 | locus YOL147C, strain pex11, stronger effect = lower value 0.995 | locus YOR001W, strain rrp6, stronger effect = lower value 0.995 | locus YOR061W, strain CKA2, stronger effect = lower value 1.02 | locus YOR069W, strain VPS5, stronger effect = lower value 1.01 | locus YOR070C, strain gyp1, stronger effect = lower value 0.998 | locus YOR080W, strain dia2, stronger effect = lower value 0.993 | locus YOR083W, strain WHI5, stronger effect = lower value 1 | locus YOR106W, strain vam3, stronger effect = lower value 1.01 | locus YOR136W, strain idh2, stronger effect = lower value 1 | locus YOR144C, strain elg1, stronger effect = lower value 1.01 | locus YOR184W, strain ser1, stronger effect = lower value 1.01 | locus YOR265W, strain rbl2, stronger effect = lower value 0.997 | locus YOR270C, strain vph1, stronger effect = lower value 0.956 | locus YOR290C, strain snf2, stronger effect = lower value 0.968 | locus YOR316C, strain cot1, stronger effect = lower value 0.993 | locus YPL051W, strain arl3, stronger effect = lower value 1.03 | locus YPL055C, strain LGE1, stronger effect = lower value 1.03 | locus YPL078C, strain atp4, stronger effect = lower value 0.983 | locus YPL106C, strain sse1, stronger effect = lower value 1.02 | locus YPL240C, strain hsp82, stronger effect = lower value 0.998 | locus YPR119W, strain clb2, stronger effect = lower value 0.998 | locus YPR141C, strain kar3, stronger effect = lower value 0.998 | locus YPR163C, strain tif3, stronger effect = lower value 1.01 | locus YPR167C, strain met16, stronger effect = lower value 0.997 | strain wtn01, stronger effect = lower value 1.01
